From the supplement of paper PMC10849652
Of roughly 7,900 targets only a part is listed; those with a hit were picked by preference. About 0.6% of all pairs of compound and target were hits. Unmarked numbers belong to inactive results.

Compound: C1=CC=C(C=C1)[C@H](COC2=CC3=C(C=C2)NC(=O)N3)NC(=O)C4=CC=CN(C4=O)CC5=CC(=C(C=C5)F)F
Assay: log2 fold change, soluble protein after heating vs DMSO (PISA); higher = thermal stabilisation; K562 cells, 10 uM, 30 min; active = over 0.2 and 3.5 SD of the protein, either way, in both replicates (recomputed)
Method in brief: (§1)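 Aliquots of K562 cells (2×10^6 cells/mL) treated with 10 μM compound for 30 min were heated for 3 min over 48°C-58°C. After pooling and extraction in PBS with 0.5% NP-40 at 4°C, soluble protein from a 21,000xg, 90 min spin was quantified by TMTpro 16plex LC-MS/MS with channel sums equalised. Thermal stability is expressed against control samples, from duplicates, as a log2 fold change.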

Chain of UniProt P27816 (P27816 whole entry, looked up): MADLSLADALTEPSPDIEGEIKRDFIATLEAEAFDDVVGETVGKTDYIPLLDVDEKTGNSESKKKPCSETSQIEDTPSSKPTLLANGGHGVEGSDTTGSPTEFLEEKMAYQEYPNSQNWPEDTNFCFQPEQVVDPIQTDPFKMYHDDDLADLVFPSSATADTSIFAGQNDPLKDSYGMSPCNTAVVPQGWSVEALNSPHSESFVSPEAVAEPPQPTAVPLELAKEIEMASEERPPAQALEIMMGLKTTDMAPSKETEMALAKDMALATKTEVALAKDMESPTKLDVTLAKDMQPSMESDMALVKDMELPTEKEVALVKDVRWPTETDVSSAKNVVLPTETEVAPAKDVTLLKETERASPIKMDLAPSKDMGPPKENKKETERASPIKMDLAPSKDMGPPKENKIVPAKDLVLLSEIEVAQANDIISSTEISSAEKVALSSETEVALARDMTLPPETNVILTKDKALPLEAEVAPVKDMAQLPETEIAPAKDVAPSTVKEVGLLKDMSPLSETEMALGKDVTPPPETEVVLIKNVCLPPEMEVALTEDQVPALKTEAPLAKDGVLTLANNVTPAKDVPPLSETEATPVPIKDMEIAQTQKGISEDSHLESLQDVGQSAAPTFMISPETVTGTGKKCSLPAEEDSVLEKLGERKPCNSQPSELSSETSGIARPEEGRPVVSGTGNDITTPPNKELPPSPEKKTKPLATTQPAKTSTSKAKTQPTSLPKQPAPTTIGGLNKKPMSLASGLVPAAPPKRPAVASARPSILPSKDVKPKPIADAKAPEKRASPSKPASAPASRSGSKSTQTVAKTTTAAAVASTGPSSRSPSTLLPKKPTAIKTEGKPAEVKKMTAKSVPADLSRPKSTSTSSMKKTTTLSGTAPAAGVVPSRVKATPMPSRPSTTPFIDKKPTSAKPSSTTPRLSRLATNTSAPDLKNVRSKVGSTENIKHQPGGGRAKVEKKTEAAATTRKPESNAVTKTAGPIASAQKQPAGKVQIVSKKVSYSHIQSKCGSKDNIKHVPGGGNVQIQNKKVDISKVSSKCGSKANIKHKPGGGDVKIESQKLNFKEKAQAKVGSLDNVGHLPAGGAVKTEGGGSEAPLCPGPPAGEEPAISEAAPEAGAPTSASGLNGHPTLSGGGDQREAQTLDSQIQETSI
Chain of UniProt Q86V48 (Q86V48 whole entry, looked up): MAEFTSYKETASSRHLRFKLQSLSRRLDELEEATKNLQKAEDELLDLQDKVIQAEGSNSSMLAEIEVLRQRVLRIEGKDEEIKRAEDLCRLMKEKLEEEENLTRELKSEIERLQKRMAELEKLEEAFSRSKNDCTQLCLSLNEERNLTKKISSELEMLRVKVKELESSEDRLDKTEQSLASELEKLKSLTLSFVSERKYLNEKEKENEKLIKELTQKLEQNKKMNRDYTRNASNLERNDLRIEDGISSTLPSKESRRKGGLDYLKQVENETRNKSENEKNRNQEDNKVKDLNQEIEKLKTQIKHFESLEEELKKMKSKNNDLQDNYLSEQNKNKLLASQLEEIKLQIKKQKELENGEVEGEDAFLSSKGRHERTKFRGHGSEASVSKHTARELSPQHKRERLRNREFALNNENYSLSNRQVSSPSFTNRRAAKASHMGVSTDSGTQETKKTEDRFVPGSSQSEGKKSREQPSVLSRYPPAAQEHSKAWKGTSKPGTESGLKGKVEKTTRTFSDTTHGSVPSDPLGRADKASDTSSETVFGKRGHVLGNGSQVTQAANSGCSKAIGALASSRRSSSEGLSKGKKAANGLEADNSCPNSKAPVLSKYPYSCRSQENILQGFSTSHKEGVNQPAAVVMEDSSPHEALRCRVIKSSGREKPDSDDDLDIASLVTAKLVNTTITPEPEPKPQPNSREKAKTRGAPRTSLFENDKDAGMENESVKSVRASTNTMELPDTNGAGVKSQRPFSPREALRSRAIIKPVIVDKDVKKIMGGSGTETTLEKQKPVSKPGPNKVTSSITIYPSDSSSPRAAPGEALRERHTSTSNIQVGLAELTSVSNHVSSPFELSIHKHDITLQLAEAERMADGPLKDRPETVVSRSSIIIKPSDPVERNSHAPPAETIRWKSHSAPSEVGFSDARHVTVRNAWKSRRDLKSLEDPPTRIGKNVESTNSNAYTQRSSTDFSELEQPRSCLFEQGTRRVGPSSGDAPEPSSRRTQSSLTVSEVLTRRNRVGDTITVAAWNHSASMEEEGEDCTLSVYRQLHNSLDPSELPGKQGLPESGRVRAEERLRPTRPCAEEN
Chain of UniProt P02545 (P02545 whole entry, looked up): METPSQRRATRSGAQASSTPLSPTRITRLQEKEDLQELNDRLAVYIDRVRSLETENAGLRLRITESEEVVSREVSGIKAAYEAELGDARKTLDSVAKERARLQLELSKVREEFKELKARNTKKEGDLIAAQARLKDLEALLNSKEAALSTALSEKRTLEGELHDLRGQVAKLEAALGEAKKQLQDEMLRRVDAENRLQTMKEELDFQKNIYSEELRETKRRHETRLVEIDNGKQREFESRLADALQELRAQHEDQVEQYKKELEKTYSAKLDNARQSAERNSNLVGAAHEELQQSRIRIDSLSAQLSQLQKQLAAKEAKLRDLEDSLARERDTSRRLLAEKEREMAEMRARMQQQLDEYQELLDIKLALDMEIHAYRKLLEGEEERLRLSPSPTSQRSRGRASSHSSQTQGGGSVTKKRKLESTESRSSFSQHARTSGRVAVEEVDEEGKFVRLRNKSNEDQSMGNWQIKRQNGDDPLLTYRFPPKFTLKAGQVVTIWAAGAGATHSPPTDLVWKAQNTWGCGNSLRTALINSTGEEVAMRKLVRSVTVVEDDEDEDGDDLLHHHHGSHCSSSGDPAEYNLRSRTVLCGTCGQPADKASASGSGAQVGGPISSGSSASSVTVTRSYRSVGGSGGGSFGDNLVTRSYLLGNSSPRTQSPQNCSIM
Chain of UniProt P45983 (P45983 whole entry, looked up): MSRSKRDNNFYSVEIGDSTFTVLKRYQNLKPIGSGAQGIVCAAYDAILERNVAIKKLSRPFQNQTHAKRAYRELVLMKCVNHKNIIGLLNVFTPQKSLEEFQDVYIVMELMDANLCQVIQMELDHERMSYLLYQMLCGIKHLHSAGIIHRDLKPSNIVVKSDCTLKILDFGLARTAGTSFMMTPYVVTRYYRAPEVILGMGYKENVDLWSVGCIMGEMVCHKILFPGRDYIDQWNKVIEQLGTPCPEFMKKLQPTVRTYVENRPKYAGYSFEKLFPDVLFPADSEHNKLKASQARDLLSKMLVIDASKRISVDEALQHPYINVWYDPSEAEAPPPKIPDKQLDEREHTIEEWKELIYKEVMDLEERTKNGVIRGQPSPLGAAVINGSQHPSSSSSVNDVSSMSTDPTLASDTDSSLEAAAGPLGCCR
Chain of UniProt Q15648 (Q15648 whole entry, looked up): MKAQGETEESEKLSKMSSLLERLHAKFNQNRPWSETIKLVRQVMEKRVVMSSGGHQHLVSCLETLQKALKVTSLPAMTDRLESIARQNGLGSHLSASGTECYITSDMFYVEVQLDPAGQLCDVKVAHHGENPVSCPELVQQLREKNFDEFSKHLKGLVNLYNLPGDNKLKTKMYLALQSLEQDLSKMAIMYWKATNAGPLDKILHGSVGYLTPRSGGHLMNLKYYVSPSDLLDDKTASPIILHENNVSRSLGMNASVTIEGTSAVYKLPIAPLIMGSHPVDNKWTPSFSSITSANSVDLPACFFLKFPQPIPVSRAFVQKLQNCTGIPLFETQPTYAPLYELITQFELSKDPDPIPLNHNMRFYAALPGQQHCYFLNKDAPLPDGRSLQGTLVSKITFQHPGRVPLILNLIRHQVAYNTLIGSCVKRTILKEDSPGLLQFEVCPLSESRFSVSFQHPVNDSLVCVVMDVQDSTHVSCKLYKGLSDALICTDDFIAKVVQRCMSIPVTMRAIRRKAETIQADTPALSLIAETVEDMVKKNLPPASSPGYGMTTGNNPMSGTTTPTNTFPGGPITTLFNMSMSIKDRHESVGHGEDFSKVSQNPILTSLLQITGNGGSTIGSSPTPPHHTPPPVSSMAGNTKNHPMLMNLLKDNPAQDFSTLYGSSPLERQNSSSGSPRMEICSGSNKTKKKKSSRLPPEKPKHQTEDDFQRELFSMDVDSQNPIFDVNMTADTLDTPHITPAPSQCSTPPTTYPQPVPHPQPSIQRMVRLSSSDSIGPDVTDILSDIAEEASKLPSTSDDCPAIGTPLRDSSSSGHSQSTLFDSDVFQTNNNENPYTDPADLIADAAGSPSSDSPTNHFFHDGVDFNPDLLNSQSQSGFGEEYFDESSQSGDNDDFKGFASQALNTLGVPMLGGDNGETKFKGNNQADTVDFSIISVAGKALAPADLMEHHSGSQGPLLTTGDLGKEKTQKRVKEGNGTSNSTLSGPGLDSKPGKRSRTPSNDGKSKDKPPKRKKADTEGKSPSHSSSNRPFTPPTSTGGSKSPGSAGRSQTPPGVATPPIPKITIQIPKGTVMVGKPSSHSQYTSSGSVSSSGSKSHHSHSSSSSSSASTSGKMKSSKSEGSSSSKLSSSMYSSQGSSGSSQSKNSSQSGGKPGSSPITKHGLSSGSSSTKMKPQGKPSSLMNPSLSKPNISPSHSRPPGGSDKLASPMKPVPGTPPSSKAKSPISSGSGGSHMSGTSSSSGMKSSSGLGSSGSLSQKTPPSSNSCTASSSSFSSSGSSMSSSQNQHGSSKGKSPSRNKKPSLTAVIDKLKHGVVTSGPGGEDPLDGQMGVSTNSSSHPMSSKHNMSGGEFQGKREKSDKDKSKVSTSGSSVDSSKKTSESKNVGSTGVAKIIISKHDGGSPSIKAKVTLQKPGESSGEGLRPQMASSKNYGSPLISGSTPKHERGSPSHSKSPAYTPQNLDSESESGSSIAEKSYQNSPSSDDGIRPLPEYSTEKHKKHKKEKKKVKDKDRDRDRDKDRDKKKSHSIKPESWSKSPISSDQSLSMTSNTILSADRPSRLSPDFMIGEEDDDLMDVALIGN
Chain of UniProt P49006 (P49006 whole entry, looked up): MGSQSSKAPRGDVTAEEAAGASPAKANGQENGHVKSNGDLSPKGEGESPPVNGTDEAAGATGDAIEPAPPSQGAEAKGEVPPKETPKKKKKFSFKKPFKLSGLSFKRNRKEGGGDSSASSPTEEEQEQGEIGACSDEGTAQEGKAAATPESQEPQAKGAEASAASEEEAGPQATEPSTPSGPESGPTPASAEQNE

Target	log2 fold change
LAMP2 isoform 2 (UniProt P13473)	0.051
MIER1 isoform 12 (UniProt Q8N108)	-0.012
MAPK8 isoform 3 (UniProt P45983)	-0.007
LUC7L3 (UniProt O95232)	0.002
MFSD5 isoform 2 (UniProt Q6N075)	0.071
IKZF1 isoform 2 (UniProt Q13422)	0.335
KPNA1 (UniProt P52294)	-0.03
MARCKSL1 (UniProt P49006)	-0.052
MAP4 (UniProt P27816)	0.028
KNTC1 (UniProt P50748)	-0.079
LENG8 (UniProt Q96PV6)	0.036
LAPTM4B (UniProt Q86VI4)	-0.12
KTN1 (UniProt Q86UP2)	0.005
JMJD6 isoform 3 (UniProt Q6NYC1)	-0.004
LARP1 (UniProt Q6PKG0)	0.002
LDLRAP1 (UniProt Q5SW96)	0.055
MAP4 isoform 5 (UniProt P27816)	0.077
LRBA (UniProt P50851)	-0.016
KCT2 (UniProt Q8NC54)	0.046

Target	log2 fold change
IK (UniProt Q13123)	0.023
MED1 (UniProt Q15648)	-0.033
LMNA (UniProt P02545)	0.043
LUZP1 (UniProt Q86V48)	-0.053
IPP (UniProt Q9Y573)	0.065
LRRFIP1 (UniProt Q32MZ4)	0.019
INPP1 (UniProt P49441)	-0.017
KSR1 (UniProt Q8IVT5)	-0.044
LEO1 (UniProt Q8WVC0)	-0.009
LIAS (UniProt O43766)	0.001
LOX (UniProt P28300)	-0.113
MAPKAPK5 (UniProt Q8IW41)	0.042
LMBR1 isoform 3 (UniProt Q8WVP7)	-0.194
ILF3 (UniProt Q12906)	0.06
KCTD2 (UniProt Q14681)	0.008
MFSD11 (UniProt O43934)	0.04
ITM2B (UniProt Q9Y287)	0.013
IRF3 (UniProt Q14653)	-0.049
MARCHF3 (UniProt Q86UD3)	-0.096

Compound: CC1=C(SC2=C1C(=N[C@H](C3=NN=C(N32)C)CC(=O)N)C4=CC=C(C=C4)Cl)C
Assay: as above
Method in brief: as §1

Target	log2 fold change
LAMP2 isoform 2 (UniProt P13473)	-0.015
MIER1 isoform 12 (UniProt Q8N108)	0.073
MAPK8 isoform 3 (UniProt P45983)	0.151
LUC7L3 (UniProt O95232)	-0.021
MFSD5 isoform 2 (UniProt Q6N075)	0.08
IKZF1 isoform 2 (UniProt Q13422)	0.217
KPNA1 (UniProt P52294)	-0.049
MARCKSL1 (UniProt P49006)	0.029
MAP4 (UniProt P27816)	-0.017
KNTC1 (UniProt P50748)	0.011
LENG8 (UniProt Q96PV6)	0.177
KTN1 (UniProt Q86UP2)	-0.012
JMJD6 isoform 3 (UniProt Q6NYC1)	0.046
LARP1 (UniProt Q6PKG0)	-0.046
LRBA (UniProt P50851)	0.05
KCT2 (UniProt Q8NC54)	0.024

Target	log2 fold change
IK (UniProt Q13123)	-0.067
MED1 (UniProt Q15648)	-0.009
LMNA (UniProt P02545)	-0.016
LUZP1 (UniProt Q86V48)	-0.141
LRRFIP1 (UniProt Q32MZ4)	0.036
INPP1 (UniProt P49441)	-0.002
KSR1 (UniProt Q8IVT5)	0.033
LEO1 (UniProt Q8WVC0)	0.046
LIAS (UniProt O43766)	-0.042
MAPKAPK5 (UniProt Q8IW41)	0.001
LMBR1 isoform 3 (UniProt Q8WVP7)	0.147
KCTD2 (UniProt Q14681)	-0.01
MFSD11 (UniProt O43934)	0.11
ITM2B (UniProt Q9Y287)	-0.068
IRF3 (UniProt Q14653)	0.123
